The values that follow come from PubChem BioAssay (Tox21).

Experiment [1] is described as follows: qHTS assay to test for compound auto fluorescence at 535 nm (green) in HEK293 cells (AID 720680). On the technique in general: In qHTS, concentration-response curves come from the screen itself.
The nature of experiment [2]: qHTS assay to test for compound auto fluorescence at 460 nm (blue) in HEK293 cell free culture (AID 720681). In outline: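 Compounds were added to cell-free DMEM with 10% FBS and fluorescence read directly. The blue channel used 405 nm excitation and 460 nm emission, with triamterene as the reference fluorophore.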
A short description of experiment [3]: qHTS assay to test for compound auto fluorescence at 535 nm (green) in HEK293 cell free culture (AID 720682). In outline:
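Cell-free medium (DMEM, 10% FBS) receives compound or DMSO by pintool. Plate read directly at Ex 485/Em 535 nm. Signal converted to fluorescein equivalency.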

The nature of experiment [4]: qHTS assay to test for compound auto fluorescence at 590 nm (red) in HEK293 cell free culture (AID 720683). Put shortly: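 Cell-free wells of DMEM with 10% FBS received compound, and intrinsic fluorescence was read at excitation/emission 540/590 nm. Values expressed as equivalence to Rose Bengal sodium.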
Experiment [5] in a line: qHTS assay to test for compound auto fluorescence at 590 nm (red) in HepG2 cell free culture (AID 720684). In outline:
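Compound was pinned into wells holding MEM with 10% FBS and no cells, and red fluorescence was read at Ex/Em 540/590 nm. Signal is expressed as auto fluorescence equivalency relative to Rose Bengal sodium.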

Experiment [6] can be described thus: qHTS assay to test for compound auto fluorescence at 460 nm (blue) in HepG2 cell free culture (AID 720685). In outline:
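Compound (23 nL) or DMSO pinned into cell-free MEM with 10% FBS; blue fluorescence read at 405/460 nm excitation/emission, expressed as auto-fluorescence equivalency to triamterene.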

Experiment [7] is described as follows: qHTS assay to test for compound auto fluorescence at 460 nm (blue) in HepG2 cells (AID 720687). In outline: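 HepG2 cells in MEM with 10% FBS, attached overnight at 37 C, were exposed to compound or DMSO for 1 hr at 37 C, 5% CO2. Blue fluorescence was read at 405/460 nm, with triamterene as reference fluorophore.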
The target in experiment [8] is Glucocorticoid receptor (Homo sapiens) (UniProt P04150). The experiment can be described thus: qHTS assay to identify small molecule agonists of the glucocorticoid receptor (GR) signaling pathway (AID 720691; active = well fitted activation curve with a large enough effect in the signal ratio in the repeat runs, not every such curve was filed as active; the % refers to the signal ratio). In outline: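 qHTS in GR-bla HeLa cells: 4 h settling at 37 C/5% CO2, 18 h compound incubation at 37 C, 2 h LiveBLAzer B/G FRET substrate at room temperature, fluorescence intensity measured.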

Experiment [9] has the same target. The experiment can be described thus: qHTS assay to identify small molecule antagonists of the glucocorticoid receptor (GR) signaling pathway (AID 720692; active = well fitted inhibition curve with a large enough effect in the signal ratio in the repeat runs, not every such curve was filed as active; the % refers to the signal ratio). In outline: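 Inhibition of glucocorticoid signalling is measured in HeLa cells with a GRE-controlled beta-lactamase reporter; cells are co-treated with compound and 5 nM dexamethasone (final) for 18 h before FRET substrate readout.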

Experiment [10] in a line: qHTS assay to identify small molecule antagonists of the glucocorticoid receptor (GR) signaling pathway - cell viability counter screen (AID 720693). Also: nearly all actives have a fitted effect of over 55% in size.
The nature of experiment [11]: qHTS assay for identifying genotoxic compounds that show differential cytotoxicity against isogenic chicken DT40 cell lines with known DNA damage response pathways - wild type cell line (AID 743012). Also: nearly all actives have a fitted effect of over 60% in size. In outline: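 First, wild type DT40 cells were plated at 300 per well and equilibrated about 0.5 h at 37 C/5% CO2. Next, compounds in DMSO were added and exposure lasted 40 h. Finally, CellTiter-Glo was added for 30 min at room temperature and luminescence recorded.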

The nature of experiment [12]: qHTS assay for identifying genotoxic compounds that show differential cytotoxicity against isogenic chicken DT40 cell lines with known DNA damage response pathways - Rev3 mutant cell line (AID 743014). Also: nearly all actives have a fitted effect of over 55% in size.
A short description of experiment [13]: qHTS assay to identify small molecule antagonists of the androgen receptor (AR) signaling pathway - cell viability counter screen (AID 743033; also: nearly all actives have a fitted effect of over 45% in size).
The target of experiment [14] is Androgen receptor (Homo sapiens) (UniProt P10275). Kind of experiment: qHTS assay to identify small molecule antagonists of the androgen receptor (AR) signaling pathway (AID 743035; active = well fitted inhibition curve with a large enough effect in the signal ratio in the repeat runs, not every such curve was filed as active; the % refers to the signal ratio). Put shortly: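 Beta-lactamase FRET read (2 h RT incubation with LiveBLAzer B/G) following 16 h of compound plus R1881 treatment of AR-UAS-bla HEK293 cells, which had been pre-incubated 4 h at 37C.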

Experiment [15] shares this target. Kind of experiment: qHTS assay to identify small molecule agonists of the androgen receptor (AR) signaling pathway using the MDA cell line (AID 743040; also: nearly all actives have a fitted effect of over 20% in size; also: potency is read from the fitted curve at half-maximal effect). In outline: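 MDA-kb2 breast carcinoma cells carrying MMTV-luciferase (responsive to AR and GR), plated 5 h then treated 16 h with compounds at 37C, 0% CO2. Read-out was ONE-Glo luminescence after 30 min at room temperature.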

A short description of experiment [16]: qHTS assay to identify small molecule antagonists of the androgen receptor (AR) signaling pathway using the MDA cell line - cell viability counter screen (AID 743041; also: nearly all actives have a fitted effect of over 45% in size). In outline:
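MDA-kb2 AR-luc cells (MMTV-luciferase, AR/GR responsive) treated with compounds plus R1881 agonist for 16 h at 37C. CellTiter-Fluor added at 15.5 h; fluorescence read after 30 min in the same wells.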

For experiment [17], the target named is Androgen receptor (Homo sapiens) (UniProt P10275). Kind of experiment: qHTS assay to identify small molecule antagonists of the androgen receptor (AR) signaling pathway using the MDA cell line (AID 743042; also: nearly all actives have a fitted effect of over 55% in size). In outline: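 MDA-kb2 breast carcinoma cells carrying MMTV-luciferase (AR/GR responsive) were co-treated with compounds and the agonist R1881 for 16 h at 37C. Inhibition read as ONE-Glo luminescence; CellTiter-Fluor fluorescence measured in parallel for cytotoxicity.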

The nature of experiment [18]: qHTS assay to test for compound auto fluorescence at 535 nm (green) in HepG2 cell free culture (AID 720686).
The nature of experiment [19]: qHTS assay for identifying genotoxic compounds that show differential cytotoxicity against isogenic chicken DT40 cell lines with known DNA damage response pathways - Rad54/Ku70 mutant cell line (AID 743015). Also: nearly all actives have a fitted effect of over 60% in size.
Experiment [20] addresses Androgen receptor (Homo sapiens) (UniProt P10275). The experiment can be described thus: qHTS assay to identify small molecule agonists of the androgen receptor (AR) signaling pathway (AID 743036; active = well fitted activation curve with a large enough effect in the signal ratio in the repeat runs, with a control signal flat, not every such curve was filed as active; the % refers to the signal ratio). In outline:
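AR-bla HEK293 cells, 2,000/well; 4 h preincubation 37C/5% CO2; compound (DMSO) 16 h at 37C; LiveBLAzer B/G FRET substrate 2 h RT; fluorescence intensity read-out.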

Results filed as inconclusive are left out. Active and inactive are the calls of the source. Unless noted, calls follow the shape of the dose curve; as a rule, active = well fitted curve in the direction sought with a large enough effect in the repeat runs; inconclusive = weak or mixed curves; inactive = no such curve, though single readings can be large; an effect the other way counts as inactive or inconclusive.

Sequence of Glucocorticoid receptor (Homo sapiens) (P04150 whole entry, looked up): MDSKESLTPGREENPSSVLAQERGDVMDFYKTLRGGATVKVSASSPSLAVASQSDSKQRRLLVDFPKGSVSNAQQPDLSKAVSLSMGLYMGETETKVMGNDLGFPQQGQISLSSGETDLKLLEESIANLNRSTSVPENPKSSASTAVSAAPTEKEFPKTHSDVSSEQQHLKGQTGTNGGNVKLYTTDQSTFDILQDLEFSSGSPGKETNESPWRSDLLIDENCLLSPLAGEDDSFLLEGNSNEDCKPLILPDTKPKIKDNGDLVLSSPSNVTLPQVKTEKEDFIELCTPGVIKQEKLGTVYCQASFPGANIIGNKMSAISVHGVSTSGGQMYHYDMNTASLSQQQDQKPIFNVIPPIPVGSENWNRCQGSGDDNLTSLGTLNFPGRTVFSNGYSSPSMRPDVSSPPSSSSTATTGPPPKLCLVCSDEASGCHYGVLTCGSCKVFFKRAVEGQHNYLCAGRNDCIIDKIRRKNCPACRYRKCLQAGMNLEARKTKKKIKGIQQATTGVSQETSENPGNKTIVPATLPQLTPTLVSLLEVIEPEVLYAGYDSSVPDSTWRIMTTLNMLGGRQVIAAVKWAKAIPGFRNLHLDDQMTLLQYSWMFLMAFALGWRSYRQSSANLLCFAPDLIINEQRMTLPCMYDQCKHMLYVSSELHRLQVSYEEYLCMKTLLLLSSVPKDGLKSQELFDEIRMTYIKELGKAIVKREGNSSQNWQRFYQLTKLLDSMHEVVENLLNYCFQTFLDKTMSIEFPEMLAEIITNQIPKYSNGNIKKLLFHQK
Sequence of Androgen receptor (Homo sapiens) (P10275 whole entry, looked up): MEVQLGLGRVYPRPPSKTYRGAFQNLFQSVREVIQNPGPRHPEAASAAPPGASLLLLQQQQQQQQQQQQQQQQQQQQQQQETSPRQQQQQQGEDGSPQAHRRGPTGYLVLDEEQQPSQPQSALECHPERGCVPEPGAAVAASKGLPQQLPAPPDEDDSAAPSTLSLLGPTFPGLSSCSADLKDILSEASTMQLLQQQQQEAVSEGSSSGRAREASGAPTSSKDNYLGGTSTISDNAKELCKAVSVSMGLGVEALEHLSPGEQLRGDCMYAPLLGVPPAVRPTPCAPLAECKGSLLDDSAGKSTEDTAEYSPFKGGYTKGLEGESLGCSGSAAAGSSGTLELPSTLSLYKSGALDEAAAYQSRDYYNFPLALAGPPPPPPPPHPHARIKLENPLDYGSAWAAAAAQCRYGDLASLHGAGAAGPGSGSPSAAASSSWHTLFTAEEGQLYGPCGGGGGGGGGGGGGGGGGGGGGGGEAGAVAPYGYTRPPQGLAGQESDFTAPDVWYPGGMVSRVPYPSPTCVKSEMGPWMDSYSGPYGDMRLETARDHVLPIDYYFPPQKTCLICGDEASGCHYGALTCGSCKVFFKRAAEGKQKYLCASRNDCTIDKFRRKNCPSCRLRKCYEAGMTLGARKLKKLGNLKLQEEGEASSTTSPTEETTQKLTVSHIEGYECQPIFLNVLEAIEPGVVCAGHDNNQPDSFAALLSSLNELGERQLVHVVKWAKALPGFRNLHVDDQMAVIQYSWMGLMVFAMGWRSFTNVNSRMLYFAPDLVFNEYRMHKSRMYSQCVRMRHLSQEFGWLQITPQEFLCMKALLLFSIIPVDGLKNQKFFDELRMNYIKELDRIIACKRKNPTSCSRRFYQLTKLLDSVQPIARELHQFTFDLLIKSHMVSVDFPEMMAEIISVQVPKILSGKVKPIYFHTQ

In the case of `CC(C)c1ccc2oc3nc(N)c(C(=O)O)cc3c(=O)c2c1`, the compound was classed as inactive in experiment [1], in experiment [3], in [4], in [5], in [10] and in [13]. Also, the compound was classed as inactive in experiment [17]. The Potency result in [2], in [6], in [7], in experiment [8], in experiment [9] and in experiment [11] was “inactive” in each case. Also, the Potency result in [12], in experiment [14] and in experiment [16] was “inactive” in each case. Moreover, the Potency in experiment [15] was 11.9 µM (active).
Regarding `CC(C)(C)OC(=O)N1C[C@@H](F)C[C@H]1C(=O)O`, the compound was classed as inactive in experiment [1], in [3], in experiment [4], in [5], in [10] and in [13]. The Potency result in experiment [2], in experiment [6], in experiment [7], in [8], in experiment [9] and in experiment [11] was “inactive” throughout. Further, the Potency result in experiment [12] and in [16] was “inactive” throughout.
`C=CC(=O)OCCCCCC`: the result in experiment [1], in experiment [3], in [4], in experiment [5], in experiment [18] and in experiment [13] was inactive. Further, the Potency entry in experiment [2], in [6], in [7], in experiment [11], in experiment [12] and in experiment [19] was “inactive” throughout. For the same compound, the Potency result in experiment [16] is “inactive”.
As for `CCCCCCCCCCCl`, the compound was called inactive in experiment [1], in [3], in experiment [4], in [5] and in [13]. In addition, the Potency entry in [2], in experiment [6], in experiment [7], in [8], in [11] and in experiment [12] was “inactive” in each case. Also, the Potency entry in [19] and in experiment [16] was “inactive” throughout.
As to `CC(=O)CCc1ccc(O)cc1`, the result in experiment [1], in [3], in experiment [4], in experiment [5], in [10] and in experiment [13] was inactive. Also, the Potency result in [2], in [6], in experiment [7], in [8], in experiment [12] and in [19] was “inactive” throughout. Further, the Potency result in experiment [16] was “inactive”.
Regarding `COc1ccc(NC(C)=O)cc1`, the Potency entry in [2], in experiment [6], in experiment [7], in [8], in experiment [9] and in experiment [11] was “inactive” each time. The Potency result in [12], in [19], in experiment [14], in experiment [15] and in [16] was “inactive” throughout. Further, the result in [3], in [4], in [5], in experiment [18], in experiment [10] and in [13] was inactive. The result in experiment [20] and in [17] was inactive.
As for `NC(=O)c1ncn([C@@H]2O[C@H](CO)[C@@H](O)[C@H]2O)c1O`, the call in experiment [1], in [3], in experiment [4], in [18], in [10] and in experiment [13] was inactive. Further, the Potency entry in [2], in experiment [6], in experiment [7], in experiment [8], in experiment [9] and in experiment [11] was “inactive” throughout. Moreover, the Potency entry in [12], in [19] and in [16] was “inactive” throughout.
For the compound `CCO[Si](C)(OCC)OCC`, the compound was classed as inactive in experiment [1], in experiment [3], in experiment [4], in experiment [18], in experiment [10] and in experiment [13]. Further, the Potency entry in [2], in [6], in experiment [7], in [8], in [11] and in [12] was “inactive” throughout. For the same compound, the Potency result in [19] and in experiment [16] was “inactive” throughout.
